Screen size: about 190,000 compounds; about 930 (0.49%) were called active.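 How the source made its calls: active means z-score of insulin promoter reporter brightness in nuclei below -3 at 5 µM, with at least 500 cells counted; inconclusive means wells with under 500 cells, flagged as toxic or sparse; inactive means the rest.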 The list shows a part of the results. Measured potencies and affinities stand elsewhere.
Assay: decrease of insulin promoter-GFP reporter – imaging, high-content screening, mouse beta cells (AID 1628)
Details: MIN6 insulin promoter GFP reporter, at 5 µM, stronger effect = lower value

Structure (SMILES)	z-score
O=C(/C=C/c1cn(CC(O)CN2CCCCCC2)c2ccccc12)c1cccs1 (configuration not stated)	5.06 (inactive)
O=C(OCC(=O)N1CCN(c2ccccc2)CC1)c1cccc(Cl)c1	1.29 (inactive)
COc1ccc(-c2nnn(CC(=O)N(CCO)C(C(=O)NC3CCCC3)c3ccc(F)cc3)n2)cc1 (configuration not stated)	3.28 (inactive)
CC(CNCC1CCCO1)COc1cccc2ccccc12 (configuration not stated)	-4.31 (active)
CCCCCc1cc(=O)oc2c(C(CCN3CCCC(C)C3)c3ccc(OC)cc3)c(OC)cc(OC)c12 (configuration not stated)	-3.09 (active)
CCN(CC)S(=O)(=O)c1ccc2[nH]cc(C(=O)NCCC3=CCCCC3)c(=O)c2c1	-6.41 (active)
O=C1/C(=C/c2ccc(N3CCCC3)cc2)NC(=S)N1C1CC1	12.6 (inactive)
COc1ccc(OCC(=O)Nc2ccccc2C(=O)N2CCOCC2)cc1	1.77 (inactive)
CC(C)c1nc2oc3c(N4CCN(C)CC4)ncnc3c2c2c1CCC2	-3.12 (active)
COc1ccc(-c2ccc(-c3nnc(Cc4ccc(OC)c(OC)c4)o3)cc2)cc1	-4.88 (active)
CCCCN(C)CC(O)Cn1cc(/C=C/C(=O)c2cccs2)c2ccccc21 (configuration not stated)	4.79 (inactive)
CC(C)SC1=NC(C)(C)C=C(/C=C/c2ccc(Cl)cc2Cl)N1	3.58 (inactive)
CCOC(=O)c1sc(NCCNc2nc(C)c(C(=O)OCC)s2)nc1C	-0.64 (inactive)
CC1(C)Cc2c(C#N)c(SCC(=O)c3ccccc3)nc(N3CCOCC3)c2CS1	-3.04 (active)
COC(=O)c1ccc(COc2ccc3c(C)c(C)c(=O)oc3c2)o1	3.49 (inactive)
Cc1ccccc1NC(=S)N(CCN(C)C)C(C)c1ccccn1 (configuration not stated)	-6.19 (active)
CCOC(=O)c1sc(-c2ccccc2)cc1NC(=O)CSc1nnnn1C	-3.34 (active)
N#Cc1ccc(-c2ccccc2)nc1SCC(=O)c1cccc(Cl)c1	4.3 (inactive)
N#Cc1ccc(CSc2nnc(NC(=O)c3ccc4ncsc4c3)s2)cc1	4.4 (inactive)
Cc1[nH]c2ccccc2c1/C=N/Nc1ccc([N+](=O)[O-])cc1S(=O)(=O)Nc1ccc(Cl)cc1	9.19 (inactive)
CCOc1cccc2cc(C(N)=O)c(=NCc3ccccc3)oc12	-3.34 (active)
Cc1cccc(NC(=O)C2CCCN(C(=O)NC3CCCCC3)C2)c1C (configuration not stated)	-3.03 (active)
Nc1c(C(=O)c2cccs2)sc2nsc(SCCN3CCCCC3)c12	8.75 (inactive)
CCOc1ccc(OCCCCn2ccnc2)cc1	3.52 (inactive)

Structure (SMILES)	z-score
CC1CN(C(=O)CCn2c(=O)oc3ccccc32)CC(C)O1 (configuration not stated)	8.04 (inactive)
N#C/C(C(=O)c1ccccc1)=C1/SC=C(N)N1c1ccccc1	5.96 (inactive)
CCC(=O)Nc1ccc(C(=O)Cn2ncc(Cl)c(Cl)c2=O)cc1	-3.05 (active)
CC(C)CNC(=O)CSc1nnc(-c2cccc(S(=O)(=O)N3CCCCC3)c2)o1	4.75 (inactive)
CCNc1c(N)c(=O)oc2ccccc12	-0.02 (inactive)
O=C(NNS(=O)(=O)c1ccc(F)cc1F)c1csc(-c2cccnc2)n1	-3.45 (active)
Nc1c(Cl)ncnc1N1CCCC1	-3.27 (active)
CCCC(=O)c1c(C)c2ccccc2n1C	3.01 (inactive)
CCOC(=O)N1CCN(C(=O)c2cc(S(=O)(=O)N3CCCC3)cn2C)CC1	3.05 (inactive)
O=C(COC(=O)c1ccco1)NCC1CCCO1 (configuration not stated)	3.04 (inactive)
Cc1ccccc1C(=O)NCCCc1ccccc1	-5.2 (active)
O=C(c1cccs1)c1no[n+]([O-])c1C(=O)c1cccs1	3.78 (inactive)
CC1CCc2c(sc3nn[nH]c(=O)c23)C1 (configuration not stated)	4.24 (inactive)
O=c1cc(-c2ccc(O)cc2)oc2ccccc12	-0.5 (inactive)
Cc1ccc(-n2c(C)nc3oc4ccccc4c(=O)c3c2=O)cc1	3.88 (inactive)
Cc1[nH]c2ccccc2c1/C=N/Nc1ccc([N+](=O)[O-])cc1	13.9 (inactive)
Cc1cc(N2C(=O)c3ccccc3C2=O)n(C)n1	3.77 (inactive)
Cc1oc(C)c2c(=O)ccc3c(c12)OC(N)=C(C#N)C3c1ccc(F)cc1 (configuration not stated)	3.56 (inactive)
O=C(COC(=O)c1ccco1)Nc1ccc2c(c1)OCCO2	0.45 (inactive)
O=C(Nc1ccc(-c2csc(Nc3cccc(C(F)(F)F)c3)n2)cc1)c1cccc(C(F)(F)F)c1	-4.02 (active)
O=C(O)c1ccccc1-c1ccccc1C(=O)NNc1ccccc1	-3.66 (active)
Cc1nn(-c2c(Cl)cc(Cl)cc2Cl)c(=O)c2ccccc12	3.38 (inactive)
Nc1c(C(=O)N/N=C/c2ccccc2Cl)oc2nc(-c3ccccc3)cc(-c3ccco3)c12	6.17 (inactive)

From PubChem BioAssay AID1628 (Sanford-Burnham Center for Chemical Genomics, 2009)
